We go through one compound from PubChem BioAssay (EPA / NIEHS).

Records with an inconclusive call do not appear. Calls of active or inactive are those of the source. Rule for the calls, unless noted: active = hit-call score of the fitted dose curve at least 0.9, where 1 is the maximum; inactive = score below 0.9.

By AC50 is commonly meant the concentration giving half of the maximal activity seen.

The nature of test [1]: CCTE_Shafer_MEA_dev_active_electrodes_number: CCTE's Neural Network Formation Assay for Number of Active Electrodes, Shafer Lab (AID 2284040; active = hit-call score of the fitted dose curve at least 0.9, where 1 is the maximum). The essentials: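 Primary rat cortical neurons on 16-electrode MEA wells, exposed from day 0 through day 12 with compound renewed at DIV 5 and 9 feeds. Active electrodes (mean firing ≥5 spikes/min) counted at DIV 5, 7, 9, 12; trapezoidal AUC across days, loss-of-signal versus DMSO.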

Test [2] can be described thus: CCTE_Shafer_MEA_dev_burst_rate: CCTE's Neural Network Formation Assay for Burst Rate, Shafer Lab (AID 2284042). The essentials:
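Cells plated, treated day 0; recorded DIV 5, 7, 9, 12; fed and re-treated DIV 5, 9. Endpoint: bursts per recording time, active-electrode well mean, trapezoidal AUC, fitted in decreasing direction against DMSO baseline.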

The nature of test [3]: CCTE_Shafer_MEA_dev_per_burst_interspike_interval: CCTE's Neural Network Formation Assay for Burst Interspike Interval, Shafer Lab (AID 2284044). The procedure, abridged: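 Readout is the average time between spikes inside single-electrode bursts, taken as a well mean across bursting electrodes. Cortical neurons from rat developed networks on MEA plates under continuous 12-day exposure; recordings on days 5, 7, 9 and 12 were integrated by trapezoidal AUC.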

Test [4] in a line: CCTE_Shafer_MEA_dev_burst_duration_mean: CCTE's Neural Network Formation Assay for Mean Burst Duration, Shafer Lab (AID 2284045). The essentials: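 Primary rat cortical neurons on PEI-coated 16-electrode MEA wells, exposed from plating through day 12 with compound renewed at DIV 5 and 9; spontaneous activity recorded days 5, 7, 9, 12. Well-mean burst duration collapsed as trapezoidal AUC, fitted for loss versus DMSO.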

A short description of test [5]: CCTE_Shafer_MEA_dev_interburst_interval_mean: CCTE's Neural Network Formation Assay for Mean Interburst Interval, Shafer Lab (AID 2284046).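 Note: curve fitted for decrease in interburst interval relative to DMSO.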 The essentials: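 Developing rat cortical networks on 48-well MEAs receive compound from the day of plating. Burst intervals from each active electrode are averaged per well, and AUC over the recording days is fitted in the negative direction against DMSO.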

A short description of test [6]: CCTE_Shafer_MEA_dev_inter_network_spike_interval_mean: CCTE's Neural Network Formation Assay for Mean Inter-network Spike Interval, Shafer Lab (AID 2284047). The procedure, abridged: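 Rat cortical cultures, 1.5 x 10^5 cells/well on 48-well MEA plates; continuous exposure days 0–12, medium and compound refreshed DIV 5, 9. Mean time between consecutive network-spike peaks; AUC across DIV 5/7/9/12; DMSO baseline, negative fitting direction.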

The nature of test [7]: CCTE_Shafer_MEA_dev_network_spike_number: CCTE's Neural Network Formation Assay for Number of Network Spikes, Shafer Lab (AID 2284048). The essentials:
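Primary rat cortical neurons were seeded at 1.5 x 10^5 cells/well on PEI-coated 16-electrode MEA wells with laminin, exposed from plating day 0, compound renewed at DIV 5 and 9. Network spikes were recorded on days 5, 7, 9, 12 and summarized as trapezoidal AUC versus DMSO.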

Test [8] is described as follows: CCTE_Shafer_MEA_dev_spike_duration_mean: CCTE's Neural Network Formation Assay for Mean Spike Duration, Shafer Lab (AID 2284051).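 Note: mean network spike duration pooled as area under curve over DIV 5 to 12 recordings.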 The procedure, abridged:
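Readout is the average length of network spikes, clustered firing across electrodes, summed over DIV 5, 7, 9 and 12 as area under the curve. Neurons from rat cortex developed networks on MEA plates under continuous 12-day exposure.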

Test [9] can be described thus: CCTE_Shafer_MEA_dev_network_spike_duration_std: CCTE's Neural Network Formation Assay for Standard Deviation of Network Spike Duration, Shafer Lab (AID 2284052).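 Note: area under curve of spike duration SD across recording days 5 to 12; hits are decreases in network spike duration SD versus DMSO vehicle.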 The procedure, abridged:
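Read-out is the trapezoidal area-under-the-curve across recordings made on days 5, 7, 9 and 12, fitted in the negative direction against DMSO baseline. Neurons were primary rat cortical cells treated from day 0, with treatment renewed at each feed.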

Test [10] is described as follows: CCTE_Shafer_MEA_dev_per_network_spike_spike_number_mean: CCTE's Neural Network Formation Assay for Mean Number of Spikes in a Network Spike, Shafer Lab (AID 2284053). The procedure, abridged: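 Continuous twelve-day exposure of developing rat cortical networks grown over 16 microelectrodes per well; spontaneous firing is captured at four time points, and the per-network-spike spike number is integrated over development by trapezoidal AUC.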

Test [11] can be described thus: CCTE_Shafer_MEA_dev_per_network_spike_spike_percent: CCTE's Neural Network Formation Assay for Percent of Spikes in a Network Spike, Shafer Lab (AID 2284054). The essentials:
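Primary rat cortical neurons on 16-electrode MEA wells (PEI-coated, laminin at plating), exposed from day 0 with renewal at DIV 5 and 9; spikes within 0.05 s of network-spike peaks over total spikes, AUC across days 5, 7, 9, 12.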

A short description of test [12]: CCTE_Shafer_MEA_dev_LDH: CCTE's Lactate Dehydrogenase Assay for Cytotoxicity in the Neural Network Formation Assay, Shafer Lab (AID 2284068; active = hit-call score of the fitted dose curve at least 0.9, where 1 is the maximum;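 note: exposure for twelve days from plating with re-dosing on DIV 5 and 9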). The procedure, abridged:
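Cytotoxicity companion to network-formation recordings: rat cortical neurons received compound over 12 days of development, re-dosed at DIV 5 and 9 feeds. Viability was inferred from LDH enzyme activity relative to DMSO.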

Test [13] is described as follows: CCTE_Shafer_MEA_dev_AB: CCTE's Alamar Blue Assay for Cytotoxicity in the Neural Network Formation Assay, Shafer Lab (AID 2284083; active = hit-call score of the fitted dose curve at least 0.9, where 1 is the maximum;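 note: resazurin reduction fluorescence as viability of cultured neurons; twelve days of exposure from plating with re-dosing on DIV 5 and 9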). The essentials:
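Fluorescent resazurin reduction serves as the viability read-out, with DMSO as negative control and baseline. Cells were primary rat cortical neurons grown on MEA plates and dosed from day 0 to day 12, treatment renewed on DIV 5 and 9.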
(In general: The colour change of resazurin is a common sign of viable cells or microbes.)

Test [14] in a line: CCTE_Shafer_MEA_dev_mutual_information_norm: CCTE's Neural Network Formation Assay for Mutual Information Normalization, Shafer Lab (AID 2284091). The essentials: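 Rat cortical cultures, 48-well MEA, continuous exposure DIV 0–12 with full media/compound change DIV 5 and 9. Readout: inter-electrode mutual information, AxIS adaptive spike detection; AUC across DIV 5/7/9/12 recordings; DMSO baseline, negative fitting direction.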

A short description of test [15]: CCTE_Shafer_MEA_dev_correlation_coefficient_mean: CCTE's Neural Network Formation Assay for Mean Correlation Coefficient, Shafer Lab (AID 2284093). The procedure, abridged: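 Read-out: well-mean correlation coefficient of spike trains between electrode pairs, collapsed over four recording days as trapezoidal area-under-the-curve. Developing rat cortical neuron networks grown on MEAs received test chemical continuously from plating.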

A short description of test [16]: TAMU_PeakParms_SingleDonor1434_Chronotropy: Texas A&M University (TAMU) 1.5-hr Human Induced Pluripotent Stem Cell (iPSC)-derived Cardiomyocytes Calcium (Ca+2) Flux Assay for Cardiotoxicity: Chronotropy (changes in peak frequency) (AID 2284217). The settings on record: actives raise or lower the signal. The procedure, abridged:
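Beat frequency of single-donor iPSC cardiomyocytes was recorded through a calcium-sensitive dye 1.5 hours after exposure to four concentrations up to 100 uM. An EC05 point of departure was derived.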

Test [17] in a line: TAMU_HCS_1.5hr_SingleDonor1434_Cytotoxicity: Cytotoxicity Assessment using High-content Screening (HCS) Fluorescent Imaging for the Texas A&M University (TAMU) 1.5-hr Human Induced Pluripotent Stem Cell (iPSC)-derived Cardiotoxicity Assay (AID 2284234; active = hit-call score of the fitted dose curve at least 0.9, where 1 is the maximum). The essentials: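 Human iPSC-derived cardiomyocytes dosed at 0.2, 1, 10, 100 uM final (0.5% DMSO) for 90 min at 37 C. Hoechst 33342-stained nuclei counted by 10x high-content imaging; POD is EC10, a 10% drop in total cell count versus DMSO.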

Test [18] in a line: TAMU_PeakParms_SingleDonor1434_Asystole: Texas A&M University (TAMU) 1.5-hr Human Induced Pluripotent Stem Cell (iPSC)-derived Cardiomyocytes Calcium (Ca+2) Flux Assay for Cardiotoxicity: Asystole (quiescence of beating) (AID 2284328; active = hit-call score of the fitted dose curve at least 0.9, where 1 is the maximum). The essentials: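 Human iPSC-derived cardiomyocytes (donor 1434) were exposed to 0.2, 1, 10 and 100 uM compound in 0.5% DMSO for 90 min at 37C. Ca2+-dye fluorescence gave average peak frequency; POD is EC95, a 95% beat-rate drop versus DMSO.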

For the compound `c1ccc2cc3c(cc2c1)-c1cccc2cccc-3c12`, the outcome in test [1], in test [2], in [3], in test [4], in test [5] and in test [6] was inactive. In addition, the outcome in [7], in [8], in test [9], in test [10], in test [11] and in test [12] was inactive. Besides, the compound was classed as inactive in test [13], in test [14], in test [15], in test [17] and in [18]. Besides, the concentration at half-maximal activity (AC50) in [16] was 9.92 µM (active).
